Laboratory results published in PubChem BioAssay AID493231 (Broad Institute, 2011).
Measured potencies and affinities stand elsewhere. Active and inactive are the calls of the source. No rule for the calls is given here.

molecular target: Acyl-homoserine lactone acylase PvdQ (Pseudomonas aeruginosa (strain ATCC 15692 / DSM 22644 / CIP 104116 / JCM 14847 / LMG 12228 / 1C / PRS 101 / PAO1)) (UniProt Q9I194); test: PvdQ acylase enzyme activity blockers – biochemical, fluorescence, plate reader and imaging, cherry-picks, dose response (AID 493231); conditions: purified PvdQ acylase, fluorogenic substrate; series mostly up to 10 µM;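 also: more negative values mean stronger inhibition of the acylase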
Sequence (Q9I194 whole entry, looked up): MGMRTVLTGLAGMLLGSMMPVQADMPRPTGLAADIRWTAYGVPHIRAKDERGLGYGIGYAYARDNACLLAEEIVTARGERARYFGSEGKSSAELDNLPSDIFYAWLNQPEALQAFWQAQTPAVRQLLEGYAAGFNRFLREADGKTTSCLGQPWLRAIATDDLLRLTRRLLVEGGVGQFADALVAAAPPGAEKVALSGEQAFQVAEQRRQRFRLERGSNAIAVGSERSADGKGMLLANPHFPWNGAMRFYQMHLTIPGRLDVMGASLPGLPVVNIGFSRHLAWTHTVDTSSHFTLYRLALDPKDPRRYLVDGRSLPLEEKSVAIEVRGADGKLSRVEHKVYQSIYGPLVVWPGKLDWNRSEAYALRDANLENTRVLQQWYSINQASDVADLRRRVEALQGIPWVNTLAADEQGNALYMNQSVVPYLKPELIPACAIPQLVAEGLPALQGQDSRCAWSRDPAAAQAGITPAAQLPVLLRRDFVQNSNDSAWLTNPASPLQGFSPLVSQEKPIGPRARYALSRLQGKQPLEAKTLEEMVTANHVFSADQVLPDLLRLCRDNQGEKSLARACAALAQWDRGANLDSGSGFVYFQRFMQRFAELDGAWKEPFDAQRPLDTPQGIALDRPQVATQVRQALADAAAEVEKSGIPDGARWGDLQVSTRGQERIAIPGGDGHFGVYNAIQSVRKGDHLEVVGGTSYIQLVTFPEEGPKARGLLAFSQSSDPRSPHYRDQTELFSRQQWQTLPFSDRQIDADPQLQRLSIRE

outcome, inactive:
Cc1ccccc1-c1cc(C(=O)NCc2cccs2)nn1CC1CC(c2cccc([N+](=O)[O-])c2)=NO1 (stereo unspecified)
CSC(=S)N/N=C/c1ccccc1
COc1ccc(CCNC(=O)c2cccc(S(=O)(=O)N3CCc4ccccc4C3)c2)cc1
N#C/C(=C\c1ccco1)c1nc2ccccc2s1
Cc1ccc2nc(-c3ccc(O)cc3)oc2c1
COc1ccc(OCCCC(=O)Nc2cccc(SC)c2)cc1
COC(=O)C(C(=O)OC)c1ncccc1[N+](=O)[O-]
O=C1CCC(=O)N1CCSC(=S)N1CCSCC1
COc1ccc(OC2CCN(S(=O)(=O)c3ccc(OC)c(OC)c3)CC2)cc1
O=C(/C=C/c1ccc(Cl)cc1)N1CCN(c2ccccc2[N+](=O)[O-])CC1
O=C(CCc1c[nH]c2ccccc12)N/N=C/c1ccc2c(c1)OCO2
CCOC(=O)CC(NC(=O)c1ccco1)c1ccccc1Cl (stereo unspecified)
c1ccc(CCc2ccccn2)cc1
CC1CCCCN1C(=O)CSc1nc2ccccc2[nH]1 (stereo unspecified)
O=C(OCc1nc2ccccc2s1)c1ccc([N+](=O)[O-])o1
Cc1ccsc1C(=O)NCCC(c1ccccc1)c1ccccc1
COc1ccc(Nc2nnc(-c3ccc(C)cc3)c3ccccc23)cc1C(=O)N1CCCCC1
COc1ccc(NC(=O)C(c2cc3c(cc2[N+](=O)[O-])OCO3)N2CCN(C=O)CC2)cc1 (stereo unspecified)
CC1(OC(=O)CCc2ccccc2)C(=O)C=C2C=C(c3ccc(C#N)cc3)N(Cc3ccccc3)C=C2C1=O (stereo unspecified)
NC(=O)c1ncn([C@@H]2O[C@H](CNCc3ccc(-c4cc(C(F)(F)F)ccc4Cl)o3)[C@@H](O)[C@H]2O)n1
Cc1cc(C)cc(N2C(=O)CC(Sc3ccccc3C(=O)O)C2=O)c1 (stereo unspecified)
N#C/C(C(=S)Nc1ccccc1)=C1/NN=C(N2CCOCC2)N1c1ccccc1
Nc1nc(-c2ccc(Cl)cc2)nn1C(=O)c1ccco1
CCOC(=O)/C(C#N)=C/c1c(N2CCCCCC2)nc2ccccn2c1=O
CCOC(=O)c1cc(-c2cccc([N+](=O)[O-])c2)on1
C=CCC1S/C(=N/N=C/c2cccs2)NC1=O (stereo unspecified)
CN(C)CCCN(Cc1cc2cc3c(cc2[nH]c1=O)OCO3)C(=S)Nc1cccc(Cl)c1
O=C(CCCN1C(=O)/C(=C/c2ccccc2)SC1=S)Nc1ccccc1O
O=C(O)c1cc2nccc(-c3ccco3)n2n1
Cc1ccccc1OCCSc1nnc(-c2ccncc2)n1C
O=C(Nc1cccc(NC(=O)c2sc3ccccc3c2Cl)c1)c1ccco1
Cc1cccc(Nc2nnc(SCC(=O)c3c(N)n(C4CC4)c(=O)[nH]c3=O)s2)c1
CCOC(=O)c1ccc(N2Cc3ccccc3C2=NC(=O)c2ccncc2)cc1
CCOC(=O)C(Oc1ccc(=O)[nH]n1)C(C)=O (stereo unspecified)
Cc1ccc(-n2c(C)cn(C(=O)c3ccccc3)c2=S)cc1
CN1C(=O)/C(=C/c2ccc(O)c([N+](=O)[O-])c2)N(C)C1=S
